Reference: paper PMC10726135, “HNF4α isoforms regulate the circadian balance between carbohydrate and lipid metabolism in the liver”
In all, about 18,000 sequences were measured (“log2 normalized intensity”: median about 0.36, highest 2% from about 7.3 on). Shown is part of a subset that was picked to be rich in the highest values.

These sequences were tested against T1, HNF4alpha8 (COS-7 nuclear extract) (Homo sapiens, UniProt P41235-5 1-452) (assay: protein-binding microarray; COS-7 nuclear extract on double-stranded Agilent 4x180k PBM; binding buffer, salt, pH and temperature not given in the material; high values mean tight binding). Settings: chain copies: 2; label: 3' end of strand 1 on the slide; dsDNA, one strand shown.
T1 sequence: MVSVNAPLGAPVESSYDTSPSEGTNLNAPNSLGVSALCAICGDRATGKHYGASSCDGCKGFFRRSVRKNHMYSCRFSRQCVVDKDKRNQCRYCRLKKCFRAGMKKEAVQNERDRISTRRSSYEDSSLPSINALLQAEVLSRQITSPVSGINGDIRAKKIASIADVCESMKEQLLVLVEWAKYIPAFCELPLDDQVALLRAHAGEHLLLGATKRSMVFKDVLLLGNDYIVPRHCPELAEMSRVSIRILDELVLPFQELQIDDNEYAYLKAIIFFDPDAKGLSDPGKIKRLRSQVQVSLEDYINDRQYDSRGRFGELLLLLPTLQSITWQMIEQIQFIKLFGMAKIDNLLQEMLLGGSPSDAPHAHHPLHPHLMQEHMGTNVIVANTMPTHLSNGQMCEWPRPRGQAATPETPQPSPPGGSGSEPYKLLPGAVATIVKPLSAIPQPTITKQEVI
Summary of the method: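 Nuclear extracts from COS-7 cells expressing a transiently transfected human HNF4α isoform were put on a custom Agilent SurePrint G3 4x180k array carrying ~44,000 double-stranded ~60-nt test sequences in quadruplicate. Imaging used an Agilent G2565CA scanner at 2-µm resolution. Binding signal is the background-corrected, normalized gProcessedSignal from Agilent software.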
“ACACAGGACTTGATCCAGGGCAAAGGTCATGCCTAGGGAGATTAGAGTATCGGTCGA” gave a binding signal of 7.91 log2 normalized intensity.
“CGCCCCCAACGGGCCACGCCCTGCACCCTAGCCTAGGGAGATTAGAGTATCGGTCGA” was tested, and the binding signal was 4.07 log2 normalized intensity.
For “CTCTTAGTATTACCATGTCCTGTGATTAAGGCCTAGGGAGATTAGAGTATCGGTCGA”, the binding signal was 1.16 log2 normalized intensity.
In the case of “CCCCACCCGCGGTCCGTCCCTCCTGGTCGAGCCTAGGGAGATTAGAGTATCGGTCGA”, the binding signal is reported as 3.57 log2 normalized intensity.
“CAGAGAGAAGCCACTGCGACCTTTGCCCTCGCCTAGGGAGATTAGAGTATCGGTCGA” gave a binding signal of 10 log2 normalized intensity.
“CCTAAATCTAAGCTGGACTTTGAACTTCATGCCTAGGGAGATTAGAGTATCGGTCGA” gave a binding signal of 9.68 log2 normalized intensity.
In the case of “GTTGCCTGTGAGTCAGGTACCTGCTTCTGCGCCTAGGGAGATTAGAGTATCGGTCGA”, the binding signal is reported as 0.609 log2 normalized intensity.
Sequence “AGATTCTGCAAACCTATTAATATATTCATAGCCTAGGGAGATTAGAGTATCGGTCGA” has a binding signal of -0.929 log2 normalized intensity.
Work on “GCTAGACTTGGACCAGCTTTTGGAAGGACTGCCTAGGGAGATTAGAGTATCGGTCGA” yielded a binding signal of 0.0118 log2 normalized intensity.
Work on “GGTGATGTGAACCTCGATCCCTGGCTAAGGGCCTAGGGAGATTAGAGTATCGGTCGA” yielded a binding signal of 2.38 log2 normalized intensity.
Sequence “TATTAGGCAAAAGAGATAGCGAGAAGGCAGGCCTAGGGAGATTAGAGTATCGGTCGA” has a binding signal of -0.999 log2 normalized intensity.
Work on “TAGTTAGAGTCACTGATAAGTCTGCTTGCCGCCTAGGGAGATTAGAGTATCGGTCGA” yielded a binding signal of -0.858 log2 normalized intensity.
“TCACAACCTCCCTTTGAAGGAGCCACTGGTGCCTAGGGAGATTAGAGTATCGGTCGA” gave a binding signal of -0.869 log2 normalized intensity.
“GGATAATGTGCCCTTTGTACCTGGGGCAAAGCCTAGGGAGATTAGAGTATCGGTCGA” showed a binding signal of 5.83 log2 normalized intensity.
“TGCATGCAAAAAGGCTGACCTTTGACTCTCGCCTAGGGAGATTAGAGTATCGGTCGA” gave a binding signal of 8.15 log2 normalized intensity.
“GGAATGAGCAGGAACCTTGTGGTGGTGAAAGCCTAGGGAGATTAGAGTATCGGTCGA” was tested, and the binding signal was 0.216 log2 normalized intensity.
In the case of “AGTGCGATGATCATGGCTCACTGCACCTTGGCCTAGGGAGATTAGAGTATCGGTCGA”, the binding signal is reported as 0.737 log2 normalized intensity.
For “TTCTCTGTGACCTTTGGAAGGTGGGGGAGGGCCTAGGGAGATTAGAGTATCGGTCGA”, the binding signal was 4.92 log2 normalized intensity.
In the case of “TCCTCTCTCCCACAAGGGCAGCCCTGTTTAGCCTAGGGAGATTAGAGTATCGGTCGA”, the binding signal is reported as -0.515 log2 normalized intensity.
“AGAATGTGGTTCTTTTCATTAAATATTTAAGCCTAGGGAGATTAGAGTATCGGTCGA” was tested, and the binding signal was 0.534 log2 normalized intensity.
Sequence “ACACAGTACTTTGTACATGGGAATAGACATGCCTAGGGAGATTAGAGTATCGGTCGA” has a binding signal of 0.975 log2 normalized intensity.
For “TCTTGTGGTAATCTCTTTTGTGTTAGAGGGGCCTAGGGAGATTAGAGTATCGGTCGA”, the binding signal was 1.02 log2 normalized intensity.
“TGAATTCTGCAGCAGATGGCCAGCCTTTGGGCCTAGGGAGATTAGAGTATCGGTCGA” was tested, and the binding signal was -0.939 log2 normalized intensity.
“CTCTGGCCAGAGAGATGTCAGCCCAAGATAGCCTAGGGAGATTAGAGTATCGGTCGA” showed a binding signal of 3.25 log2 normalized intensity.
With “GTGTCATTGTTATTTACGGTGGGCACCTCAGCCTAGGGAGATTAGAGTATCGGTCGA” the binding signal was 0.235 log2 normalized intensity.
With “GGGGAGGGCAGGGTCAGAACCTGCCCATGAGCCTAGGGAGATTAGAGTATCGGTCGA” the binding signal was 0.0112 log2 normalized intensity.
“AAGCTATTCACTTTTTGGCCTTTGGCTGTTGCCTAGGGAGATTAGAGTATCGGTCGA” showed a binding signal of 3.01 log2 normalized intensity.
Work on “TCACCTGCTCATTGACCCTTAGGCCAAGGCGCCTAGGGAGATTAGAGTATCGGTCGA” yielded a binding signal of 3.1 log2 normalized intensity.
“CGGTGAGGGATTGTTTAGGTACAAAGTCCAGCCTAGGGAGATTAGAGTATCGGTCGA” showed a binding signal of 8.89 log2 normalized intensity.
“TATTGAGAAGAAACCTTTGCCCAACAGGATGCCTAGGGAGATTAGAGTATCGGTCGA” gave a binding signal of 2.13 log2 normalized intensity.
With “TTGGACTTTGACCTCCAAAATTATAAGTCAGCCTAGGGAGATTAGAGTATCGGTCGA” the binding signal was 8.58 log2 normalized intensity.
In the case of “CATGTGGTCCTAAGACTAACCTTTGACCATGCCTAGGGAGATTAGAGTATCGGTCGA”, the binding signal is reported as 8.37 log2 normalized intensity.
Work on “CTTTGATAGCCAAGCCAACCAGGAGAATTTGCCTAGGGAGATTAGAGTATCGGTCGA” yielded a binding signal of 2.31 log2 normalized intensity.
Work on “CCTCTCAGGAATGTGGATGCTAAAAGTGAAGCCTAGGGAGATTAGAGTATCGGTCGA” yielded a binding signal of -0.262 log2 normalized intensity.
“GGAATCTTGCCCTGTCGCCCAGGCTGGAATGCCTAGGGAGATTAGAGTATCGGTCGA” gave a binding signal of 1.58 log2 normalized intensity.
“TGGCGTATGCAGCAGGGCAGCAGCCTGACCGCCTAGGGAGATTAGAGTATCGGTCGA” showed a binding signal of 0.823 log2 normalized intensity.
“TTGCCCTTTGCCCAACCCTCTCCCACTCCCGCCTAGGGAGATTAGAGTATCGGTCGA” gave a binding signal of 4.93 log2 normalized intensity.
“GCATTAACATCAACATGGACTTTGAGTCATGCCTAGGGAGATTAGAGTATCGGTCGA” was tested, and the binding signal was 6.9 log2 normalized intensity.
For “TCCAAAATACGACCTTTGGACAGGGTGACGGCCTAGGGAGATTAGAGTATCGGTCGA”, the binding signal was 7.56 log2 normalized intensity.
Sequence “TCTTGTCCTTCCCCTTTTGTGTTTGTCCCTGCCTAGGGAGATTAGAGTATCGGTCGA” has a binding signal of 3.03 log2 normalized intensity.
Sequence “ACCTCTTATCAAGCGTGCACCCCAGGTACGGCCTAGGGAGATTAGAGTATCGGTCGA” has a binding signal of 1.3 log2 normalized intensity.
In the case of “TCTAAGGCAAAACACCCCTTTCACTTCTTCGCCTAGGGAGATTAGAGTATCGGTCGA”, the binding signal is reported as 0.915 log2 normalized intensity.
In the case of “GTCCAGAGTTTAAATGACCTCTGCCCTTCCGCCTAGGGAGATTAGAGTATCGGTCGA”, the binding signal is reported as 7.43 log2 normalized intensity.
In the case of “ATAATTCAGTTTCATTGCACTTTGCCCTCTGCCTAGGGAGATTAGAGTATCGGTCGA”, the binding signal is reported as 9.39 log2 normalized intensity.
Sequence “TAGCTTTAGCCGGACTTTGTCCTTTGATTTGCCTAGGGAGATTAGAGTATCGGTCGA” has a binding signal of 7.5 log2 normalized intensity.
